pS6 MEF inh – inhibitors of mTORC1 signaling in Tsc2-/- p53-/- MEF cells | Tsc2-/- p53-/- MEF, phospho-rpS6 immunofluorescence/PI, 24 h | Potency, µM (titrated, usually from 38.3 µM), inactives show at the top dose activity change, negative = inhibition, most hits filed as inhibitors | hit rate 0.78% among 44,000 | AID 493208;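 also: potency is read from the fitted curve at half-maximal effect; plate controls were DMSO for no effect and rapamycin for full effect; nearly all actives have a fitted effect of over 50% in size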
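Tsc2-/-, p53-/- mouse embryonic fibroblasts (empty-vector line) exposed to compound 24 hrs at 37 C, fixed, immunostained for phospho-rpS6 and counterstained with propidium iodide. Acumen laser scanning gives % positive cells from Alexa 488/PI ratio, thresholded using 7.5 nM rapamycin; PI count gives viability.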
FH mod – Identification of activators of human fumarate hydratase by quantitative high-throughput screening; Potency, µM (series often up to 79.9 µM), inactives show at the top dose activity change, negative = inhibition, most hits filed as inhibitors; FH coupled MDH/diaphorase resazurin fluorescence, 15 min; hit rate 0.22% among 54,000; also: potency is read from the fitted curve at half-maximal effect; % is scaled to controls: 0 for no effect and ±100 for the full control effect; the screen sought activators but most active calls are inhibition curves; nearly all actives have a fitted effect of over 45% in size
S16 F2sN tox – cytotoxicity in S16 Pmp22-F2sN Schwann cells; S16 Pmp22-F2sN Schwann cells viability, CellTiter-Glo, 24 h; Potency, µM (titrated, usually from 57.5 µM), without a hit: at the highest dose activity change, negative = cytotoxicity, usual class: cytotoxic; hit rate 0.48% among 43,000; also: potency is read from the fitted curve at half-maximal effect; % is scaled to controls: 0 for no effect and ±100 for the full control effect; nearly all actives have a fitted effect of over 65% in size
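CellTiter-Glo counter-screen, qHTS, 1536-well. Cells: S16(c9) Pmp22-F2sN, 500-1,000/well in DMEM + 10% FBS. Cpd 23 nL pin transfer, 24 h, 37C/5% CO2. Read: luminescence, CCD imager.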
HTT-AS act – HTT-AS promoter activation; HEK293 HTT-AS promoter firefly luciferase reporter, 24 h; response scale: percent change from vehicle, -100% = no light; Potency, µM (top dose mostly 57.5 µM), without a hit: at the highest dose activity change, positive = activation, usual class: activators; hit rate 0.24% among 48,000; AID 1508624; also: potency is read from the fitted curve at half-maximal effect; nearly all actives have a fitted effect of over 55% in size
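HEK293 luciferase promoter-reporter cells (2,500/well) plated 24 h, then compounds added at up to 57.5 uM final for 24 h at 37 °C. Firefly luminescence by Dual-Glo, normalized to vehicle (0%) and zero RLU (-100%).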
PMP22 txn prim – modulates PMP22 transcription in S16 Schwann cells; hit rate 2% among 43,000; Potency, µM (titrated, usually from 57.5 µM), inactives show at the top dose activity change, negative = inhibition, usual class: inhibitors; S16 Pmp22-F2sN Schwann cells, FLuc/NLuc coincidence luminescence, 24 h; active = clear falling dose curves in both reporters; inconclusive = both reporters move, but less clearly or upward; inactive = either reporter flat; the % is the NLuc reporter signal; also: potency is read from the fitted curve at half-maximal effect; % is scaled to controls: 0 for no effect and ±100 for the full control effect
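Reporter cells (S16 Pmp22-F2sN, 500–1,000 per well) exposed to compounds for 24 h, 37C, 5% CO2; lysis with FLuc read after 10 min, then Stop&Glo and NLuc read after 10 min.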
HTT prom inh – HTT promoter inhibition. HEK293 HTT promoter firefly luciferase reporter, 24 h. Potency, µM (highest dose often 57.5 µM), for inactives: top-dose activity change, negative = inhibition, usual class: inhibitors. hit rate 0.93% among 48,000. AID 1508623; also: potency is read from the fitted curve at half-maximal effect; nearly all actives have a fitted effect of over 50% in size
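Firefly luciferase signal from promoter-reporter HEK293 cells was scaled between vehicle (0%) and zero RLU (-100%). Compounds were tested at final concentrations of up to 57.5 uM over 24 h at 37 degrees C. PTC124 at 50 uM final served as control inhibitor.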
NLuc sat counter – NanoLuc enzyme inhibition artifact for PMP22 screen. Potency, µM (titrated, usually from 57.5 µM), for inactives: at the highest dose activity change, negative = inhibition, hits mostly inhibitors. hit rate 4% among 690. shares compounds with PMP22 txn prim. AID 1508638. Secreted NLuc enzyme (filtered S16 cell medium), Nano-Glo luminescence; also: potency is read from the fitted curve at half-maximal effect; % is scaled to controls: 0 for no effect and ±100 for the full control effect
NLuc Km counter – inhibits NanoLuc under Km conditions, PMP22 counter-screen; hit rate 5% among 690; shares compounds with PMP22 txn prim; secreted NLuc enzyme, coelenterazine luminescence, Km conditions; Potency, µM (highest dose often 57.5 µM), without a hit: at the highest dose activity change, negative = inhibition, actives largely listed as inhibitors; also: potency is read from the fitted curve at half-maximal effect; % is scaled to controls: 0 for no effect and ±100 for the full control effect
FLuc counter – firefly luciferase enzyme inhibition artifact for PMP22 screen | shares compounds with PMP22 txn prim | purified P. pyralis FLuc, luminescence, 10 min | Potency, µM (doses to about 57.5 µM), inactives show at the top dose activity, negative = inhibition, actives largely listed as inhibitors | 690 tested, under 10 active; also: % of control where 0% means no effect
Target sequence (P08659 whole entry, looked up): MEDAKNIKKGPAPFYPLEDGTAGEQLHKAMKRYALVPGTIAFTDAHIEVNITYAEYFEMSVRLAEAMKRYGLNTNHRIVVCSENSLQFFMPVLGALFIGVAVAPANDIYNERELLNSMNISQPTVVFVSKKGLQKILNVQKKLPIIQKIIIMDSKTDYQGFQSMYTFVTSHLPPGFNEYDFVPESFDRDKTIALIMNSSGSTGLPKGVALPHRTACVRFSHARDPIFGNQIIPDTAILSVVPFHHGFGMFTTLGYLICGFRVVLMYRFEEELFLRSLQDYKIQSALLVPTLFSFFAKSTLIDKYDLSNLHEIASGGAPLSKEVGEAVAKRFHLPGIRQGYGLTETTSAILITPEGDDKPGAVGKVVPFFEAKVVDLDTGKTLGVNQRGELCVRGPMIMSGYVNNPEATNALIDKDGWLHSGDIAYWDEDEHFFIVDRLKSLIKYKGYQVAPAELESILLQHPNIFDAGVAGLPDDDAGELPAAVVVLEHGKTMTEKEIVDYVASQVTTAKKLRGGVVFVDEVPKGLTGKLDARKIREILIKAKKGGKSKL
S16 F2sN tox cnf – confirmation of cytotoxicity in S16 Pmp22-F2sN Schwann cells (luciferase reporters placed in the Pmp22 gene); hit rate 7% among 690; Potency, µM (highest dose often 57.5 µM), for the others: top-dose activity change, negative = viability loss, most hits filed as cytotoxic; S16 Schwann cells viability, CellTiter-Glo ATP luminescence, 24 h; shares compounds with PMP22 txn prim; also: potency is read from the fitted curve at half-maximal effect; % is scaled to controls: 0 for no effect and ±100 for the full control effect
PMP22 txn conf – PMP22 transcription modulation, confirmatory; shares compounds with PMP22 txn prim; Potency, µM (doses to about 57.5 µM), without a hit: at the top dose activity change, negative = inhibition, hits mostly inhibitors; hit rate 22% among 690; S16 Schwann cells Pmp22-F2sN, dual luciferase, 24 h; AID 1508646; active = clear falling dose curves in both reporters; inconclusive = both reporters move, but less clearly or upward; inactive = either reporter flat; the % is the FLuc reporter signal; also: potency is read from the fitted curve at half-maximal effect
PMP22 HiBiT cnf – rat PMP22 protein level modulation, confirmatory. shares compounds with PMP22 txn prim. S16 Schwann cells Pmp22-HiBiT, luminescence, 48 h. Potency, µM (titrated, usually from 27.9 µM), without a hit: at the highest dose activity change, negative = inhibition, hits mostly inhibitors. 95 tested, under 10 active. AID 1508647
Target sequence (P25094 whole entry, looked up): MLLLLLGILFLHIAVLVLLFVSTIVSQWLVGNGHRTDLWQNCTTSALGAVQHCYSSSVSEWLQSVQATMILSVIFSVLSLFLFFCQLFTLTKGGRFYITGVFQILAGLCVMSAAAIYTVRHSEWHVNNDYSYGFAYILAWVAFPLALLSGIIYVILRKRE
Active calls of the source: *; u = inconclusive; x = no result shown; [ ] = remark or other dose. Sampled rows, rich in hits. Any-hit rate of the full collection: about 3.3%. Unless noted, calls follow the shape of the dose curve; as a rule, active = well fitted curve in the direction sought with a large enough effect; inconclusive = small, poorly fitted or top-dose-only effect, or another doubt; inactive = no such curve, though single readings can be large; an effect the other way counts as inactive or inconclusive.

SMILES	pS6 MEF inh	FH mod	S16 F2sN tox	HTT-AS act	PMP22 txn prim	HTT prom inh	NLuc sat counter	NLuc Km counter	FLuc counter	S16 F2sN tox cnf	PMP22 txn conf	others
COc1ccc(-c2c(C)nn3c(C(F)(F)F)cc(-c4ccccc4)nc23)cc1OC	3.6%	8.8%	11.3%	-3.0%	-21.0%	-1.3%	x	x	x	x	x
COCCCn1c(=N)c(C(=O)NC2CCCC2)cc2c(=O)n3cccc(C)c3nc21	-0.5%	2.3%	8.4%	-16.3%	u	1.6%	-5.6%	0.8%	3.1%	20.0%	u
CCCC(=O)N(c1ccc2oc(C)c(C(C)=O)c2c1)S(=O)(=O)c1ccc(CC)cc1	-13.1%	-11.8%	u	-54.4%	8.43µM*	5.01µM*	-17.4%	4.8%	-8.2%	-24.6%	u
CC(O)(CC(=O)O)CC(=O)OCc1ccc(O[C@@H]2O[C@H](CO)[C@@H](O)[C@H](O)[C@H]2O)cc1 (some centres undefined)	x	-1.0%[53.3 µM]	x	x	x	x	x	x	x	x	x
Cc1ccc(-n2c(=O)c3ccc(C(=O)NCc4ccccc4Cl)cc3n(CC(=O)Nc3cccc(Cl)c3)c2=O)cc1	1.2%	-17.2%	u	-6.9%	u	-11.6%	x	x	x	x	x
CC(C)CC[C@@H](O)[C@](C)(O)[C@H]1CC[C@@]2(O)C3=CC(=O)[C@@H]4C[C@@H](O)[C@@H](O)C[C@]4(C)[C@H]3CC[C@]12C	x	-3.7%	x	x	x	x	x	x	x	x	x
Cc1ccc(O)c(NC(=O)CCS(=O)(=O)c2nc(-c3cccs3)cc(C(F)(F)F)n2)c1	u	-17.9%	u	-66.9%	u	u	x	x	x	x	x
CC(=O)O[C@@H]1C2=C(O)C(=O)[C@](C)(OC(C)=O)C(=O)C2=CO[C@@]12O[C@@H](C)CC[C@H]2OC(C)=O	x	2.1%[53.3 µM]	x	x	x	x	x	x	x	x	x
COc1ccc(N(C(=O)c2cc(OC)c(OC)c(OC)c2)S(=O)(=O)c2ccc(C)cc2)cc1	3.4%	u	u	0.0%	18.9µM*	u	-20.8%	-1.2%	-0.4%	-20.4%	-16.1%
COc1ccc(-c2noc(CSc3nnc(-c4ccncc4)n3-c3ccc(C)cc3)n2)cc1	-4.2%	-25.0%	-23.0%	-38.2%	8.91µM*	u	u	u	-12.5%	-24.4%	3.69µM*	PMP22 HiBiT cnf=u
Cc1ccc(-n2c3c(cc(C(=O)Nc4ccccc4C(N)=O)c2=O)C(=O)CC(C)(C)C3)cc1	1.6%	-18.9%	0.0%	-22.5%	3.4µM*	-20.1%	u	-4.1%	5.0%	-13.8%	-31.9%
C/C(=C/CO)CC[C@@H]1[C@@]2(C)CCC[C@](C)(C(=O)O)C2CC[C@@]1(C)O (some centres undefined)	x	1.7%[53.3 µM]	x	x	x	x	x	x	x	x	x
O=C(NCCCN1CCN(c2ccccc2)CC1)c1ccc2nc(Cc3ccccc3)oc2c1	0.0%	-5.2%	u	-41.2%	u	u	x	x	x	x	x
CCN(CC)S(=O)(=O)c1ccc2c(c1)N(CC(=O)NCCCN1CCN(c3cc(Cl)ccc3C)CC1)C(=O)CO2	u	-10.7%	u	-34.4%	20µM*	-30.0%	-3.3%	-1.2%	-0.7%	u	u
CCN(CC)c1cc(C)c2cc(NC(=O)/C=C/c3ccccc3Cl)ccc2n1	u	-20.0%	u	-6.3%	11.9µM*	-5.5%	u	-16.6%	-24.5%	u	u
COc1ccc(C(C(=O)NCc2ccccc2)N(C(=O)Cn2nnc3ccccc32)c2ccc(F)cc2)cc1 (centres undefined)	-3.6%	6.2%	5.1%	-10.9%	11.3µM*	-5.8%	-0.5%	2.0%	0.4%	-0.8%	-1.2%
Cc1nc2c(-c3ccc(F)cc3)c(C)nn2c(C)c1CCC(=O)N1CCN(c2ccccc2)CC1	-3.5%	u	-1.5%	-13.6%	u	-10.0%	x	x	x	x	x
Cc1ccc(CNC(=O)C(=O)NCC(c2ccco2)S(=O)(=O)c2cccs2)cc1 (centres undefined)	0.0%	1.2%	6.7%	-22.2%	4.1%	u	x	x	x	x	x
O=C(NCCCN1CCN(c2ccc(F)cc2)CC1)c1cc2c(Cl)nc3ccccc3c2s1	-2.7%	u	16.4%	-10.3%	14.1µM*	4.4%	-12.8%	-11.4%	1.0%	-19.3%	u	PMP22 HiBiT cnf=10.5%
COc1ccc(NC(=O)CCCn2c(=O)c3cccn3c3cccnc32)cc1Cl	-4.2%	6.0%	-0.5%	-15.9%	15µM*	-4.9%	-17.4%	-17.7%	-6.7%	-5.9%	-25.9%
N=c1n(CCN2CCCCC2)c2ccccc2n1CC(O)COc1ccc(Cl)cc1Cl (centres undefined)	3.69µM*	-7.6%	u	-46.3%	11.9µM*	u	-17.5%	-0.2%	-21.0%	30.6µM*	u
C=C1CCC2C(C)(CO[C@@H]3O[C@H](CO)[C@@H](O)[C@H](O)[C@H]3O)C(O)CCC2(C)C1C(=O)CC1=CCOC1=O (some centres undefined)	x	-0.3%[53.3 µM]	x	x	x	x	x	x	x	x	x
CCC(C)n1c(=N)c(C(=O)NC2CCCC2)cc2c(=O)n3ccccc3nc21 (centres undefined)	-2.0%	-1.7%	-3.0%	-5.5%	9.46µM*	-2.9%	-16.9%	-5.0%	5.5%	u	-30.7%
COc1cc(OC)cc(-c2ccc3c(-c4ccc(F)cc4)[nH]nc3n2)c1	x	7.0%	x	x	x	x	x	x	x	x	x

High-throughput results from PubChem BioAssay.
